According to the supplement of paper PMC9433436:
± gives the standard deviation of the averaged measurements. Over roughly 4,100 sequences, “relative kcat/Km (krel) vs genomic leader AAAGAU” has its median near 1.7; the highest 2% begin near 6.5. What follows is part of a selection rich in the highest values, with near analogues and random picks from the rest.

Biological target: T1, E. coli RNase P holoenzyme (M1 P RNA + rnpA protein) (UniProt P0A7Y8)
T1 sequence: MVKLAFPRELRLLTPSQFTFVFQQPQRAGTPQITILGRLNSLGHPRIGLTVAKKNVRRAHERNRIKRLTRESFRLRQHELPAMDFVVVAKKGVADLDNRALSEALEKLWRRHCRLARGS
Assay: relative kcat/Km (krel) vs genomic leader AAAGAU (relative (reference leader = 1)); higher = faster RNase P cleavage
Protocol: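 HTS-Kin: a pool of ptRNA-Met (21C construct) with all 4096 combinations of 5' leader nucleotides N(-6) to N(-1) was processed in vitro by E. coli RNase P (P RNA + rnpA/C5 protein) under multiple-turnover conditions at 37 C, pH 8, 17.5 mM MgCl2. Residual substrate was Illumina-sequenced at several fractions reacted, and relative kcat/Km (krel) was computed by internal competition kinetics, calibrated to the genomic leader (AAAGAU = 1). The listed hexamer is the varied N(-6)..N(-1) leader (DNA letters), and it sits between a fixed 5' stem-loop flank (GCAUGCACGAAAGUGCGUGCUAUGAA) and the mature tRNA-Met starting GGCUACGUAGCUCAGUUGG. Two technical replicates are averaged.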

[1] = fraction of substrate reacted: ~9-10% (9.79% repeat 1, 9.1% repeat 2)
[2] = fraction of substrate reacted: ~13-16% (15.68% repeat 1, 13.17% repeat 2)
[3] = fraction of substrate reacted: ~26-29% (28.66% repeat 1, 26.4% repeat 2)

Sequence | relative kcat/Km [1] | relative kcat/Km [2] | relative kcat/Km [3]
TTCGCG |  | 2.32 ± 0.79 | 3.87 ± 0.24
ATTTTT | 2.48 ± 0.92 | 2.63 ± 0.22 | 3.89 ± 1.3
AAAATC | 2.07 ± 0.94 | 1.14 ± 0.28 | 1.37 ± 0.15
GGATAT | 1.83 ± 0.13 | 2.63 ± 0.49 | 3.4 ± 1.9
TCCAAT | 3.48 ± 2.1 | 4.14 ± 0.76 | 6.63 ± 2.2
TCCTTT | 3.7 ± 1.8 | 4.6 ± 0.8 | 6.89 ± 2.9
GTTTTA | 2.83 ± 1.7 | 2.56 ± 0.17 | 3.52 ± 1
GTCGCT | 2.09 ± 1.2 | 2.03 ± 0.41 | 3.35 ± 1
GTCAGT |  |  | 2.53 ± 2.2
GCTGTC | 1.58 ± 0.93 | 0.624 ± 0.091 | 0.9566 ± 0.0067
TGTTAT | 3.17 ± 1.4 | 4.69 ± 0.22 | 6.81 ± 2.8
CAGTCA | 1.56 ± 0.78 | 1.64 ± 1.4 | 2.56 ± 1.5
AAGCAT | 2.34 ± 0.52 | 2.87 ± 1 | 3.28 ± 1.9
CACATC | 2.93 ± 1 | 3.64 ± 0.86 | 5.53 ± 2.1
GACATT | 3.42 ± 0.26 | 4.33 ± 1.3 | 6.4 ± 3.1
CACGAT | 1.78 ± 0.53 | 2.22 ± 0.33 | 3.42 ± 1.1
GTCTAT | 5.93 ± 2.3 | 6.62 ± 1.5 | 9.91 ± 4.4
TGTTTA | 2.78 ± 0.84 | 3.23 ± 0.41 | 4.92 ± 2
CGGACA | 0.696 ± 0.1 | 0.739 ± 0.49 | 0.747 ± 0.23
GGAAAC | 1.99 ± 1.4 | 1.61 ± 1.1 | 2.23 ± 0.17
ATAGGT |  |  | 2.15 ± 1.4
GCCCAC | 3.04 ± 0.041 | 4.04 ± 1.6 | 5.93 ± 2.8
CACGGT |  |  | 1.7 ± 0.39
GTGCCC | 1.01 ± 0.23 | 0.583 ± 0.44 | 1.13 ± 0.088
GTCACA | 3.73 ± 1.8 | 4.78 ± 1.1 | 7.01 ± 2.5
GGACGG |  |  | 0.782 ± 0.17

Sequence | relative kcat/Km [1] | relative kcat/Km [2] | relative kcat/Km [3]
GACACG |  | 1.39 ± 0.034 | 2.6 ± 0.37
GTTTAT | 3.69 ± 0.5 | 5.18 ± 1.8 | 8 ± 3.7
GCCTAT | 2.77 ± 0.47 | 3.91 ± 0.98 | 6.22 ± 2.8
AGCTAT | 4.03 ± 1.8 | 3.39 ± 1.1 | 5.23 ± 1.9
CTTCCC | 1.37 ± 0.18 | 1.5 ± 1.2 | 1.93 ± 0.53
ATTTAT | 3.82 ± 1.8 | 4.84 ± 0.46 | 7.02 ± 3
ATCTCT | 3.47 ± 1.2 | 4.36 ± 0.18 | 6.18 ± 2.7
ATCTGT |  | 1.3 ± 1.2 | 1.76 ± 1.5
TCCAAG | 2.34 ± 1.2 | 1.77 ± 1.2 | 4.8 ± 1.6
GTCCTC | 3.46 ± 0.61 | 4.33 ± 0.75 | 6.46 ± 3
CCAACC |  | 1.11 ± 0.49 | 1.3 ± 0.39
CACGCT | 1.83 ± 0.24 | 2.25 ± 0.6 | 3.03 ± 0.94
TTCCTA | 3.35 ± 1.2 | 4.53 ± 0.46 | 5.89 ± 2.4
TTCATC | 4.42 ± 1.8 | 5.94 ± 0.79 | 8.86 ± 3.8
GCCTAC | 3.67 ± 1.2 | 4.5 ± 0.39 | 6.1 ± 2.4
CTGCGG |  | 0.228 ± 0.042 | 0.674 ± 0.39
TCTCAC | 3.41 ± 1.3 | 4.45 ± 1.3 | 6.16 ± 2.3
AGTAGG |  |  | 1.52 ± 0.61
AGCGAC | 3.26 ± 1.9 | 3 ± 1.1 | 4.06 ± 1.3
GTCCAC | 5.04 ± 1.9 | 6.06 ± 1.1 | 8.78 ± 3.9
CCCGAG | 1.48 ± 0.82 | 0.888 ± 0.25 | 3.16 ± 0.072
ACTGGC |  |  | 1.69 ± 1.6
CGCCGT | 0.516 ± 0.5 |  | 1.06 ± 0.75
AGTCTT | 3.48 ± 0.67 | 3.72 ± 0.46 | 5 ± 2.2
ATCACT | 3 ± 0.43 | 3.58 ± 1.1 | 4.98 ± 2
